Results from the supplement of paper PMC6555819.

Each sequence was assayed on PPARg:RXRa 30nM:10nM, anti-RXR (NR concentration 30 nM, RXRa partner concentration 10 nM) (assay: PBM binding z-score (relative to random genomic background probes); higher = stronger binding; sequences stand for … in GC…GCGATTGACAGCGTAGAATGAAGG).
Summary of the method: (§1)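 Binding z-scores were set against random background probes. The data came from custom Agilent 4×180K protein-binding microarrays carrying double-stranded probes with 34-nt variable regions, incubated 1 h with ligand-free nuclear receptor dimers. Partner-specific antibodies detected binding, and scanned fluorescence was regression-normalized.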

| Sequence | PBM binding z-score |
| --- | --- |
| CGAACGAGGGCATGAGTTCATAGCAAATGCCGAT | 0.55 |
| GCTTGCAGGCCATTTGGGTCACTCAATGACGGGC | 0.00542 |
| TGTCAAAGTTCAAACGTAACGTAAGTATCCACAC | 5.26 |
| TAGCCTAGGTCATCCAGGGGCCAGTATAGAAAGC | 0.738 |
| ATCACTAGGTAACAAGTTCAGTGAAAGAGAGGAC | 1.14 |
| ACTAGTTGGTCAGCAGAGGTCACACACAATTCGG | 1.16 |
| CATACAGGGTCAGCTAGGCCAGAGTGGGGACGGC | 0.597 |
| TCTTGCAGATCAACAGGAGGTTAAGAAAGATCGA | 1.89 |
| TCTGCTAGGTCAGTTGGTCTGCTAACGAGCTGCC | 0.751 |
| TCATATAGGTAAACAGGAGAAAGTCCGTAAGTTA | 3.93 |
| CGAACGAGCGCATGAGTTGATAGCAAATGCCGAT | -0.312 |
| GCTTACGGGTCAAAGGTTTTAGCATGAATAGAAT | 6.54 |
| ACTTACGGGTCAACGAGGTTATATCACGCGTATA | 2.11 |
| CGAACGAGGGCATGAGTTGATATCAAATGCCGAT | 0.347 |
| TCTTGTAGATCAAAGGTTAAGAATGCCGAAGCCT | 8.02 |
| AGAGCGAGGGCAATGAGTTGATAGCACGGGTGGC | -0.57 |
| CTTACAGGGTCAGCTAGGCCAGAGTAGGGACGGC | 0.782 |
| TCATATACGTAAAGGTGAAAGTCGAACGATATGA | 3.86 |
| TCTGCTAGGTCAACGATGGTCAGCTGATCTGCTA | 1.81 |
| TAGCCTAGGTCAGATCGGGCTAGTATACGCTATA | -0.237 |

| Sequence | PBM binding z-score |
| --- | --- |
| ATCTCTAGGTAAAAGATCAGTGAATCCCGAGGAT | 4.13 |
| TAGCCTAGGTCATGGGCCATTATACCACGCGAAC | 1.44 |
| TGAATGAGGTTATAAGATCAGAGAACGTTGCAAA | 1.04 |
| CCTACTGGGCCACGAAAGGTCATTGTTTCAGTGA | 1.73 |
| CGAACTAGTTCATTGACAGGACAGTGAATAGTAA | -0.0865 |
| CCAGACAGGTGAGAAGGTAACTCATCCTCGATTA | 0.0272 |
| ATCGAAAGTTCGAGGTGAGTATAGAGAAAGGGAA | 0.3 |
| TTATATAGGTAATACAGGTGAAAGTCGGCATCTA | 2.07 |
| TCTATTAGTTGAAGGGCAAGCGACGAGTCCGTTT | 3.57 |
| TCTATTATTTGAAGGGCAACCGACGAGTCCGTTT | 4.08 |
| TCATATAGGTAAAAAGTGAAAGTCGGTGTGGTAA | 5.22 |
| TCTTGTAGATCAATAGAGGTTAAGACAGTGCGCT | 2.9 |
| TCTTGTAGATCAATAGAGGTTATGAAAGTGCGCT | 2.99 |
| GCGACTGGCGCATCAGCAGGTTACCATAACTTAA | -0.798 |
| ATCTCTAGGTAACGATAGTTCAGTGAATGCAAAT | 0.214 |
| CCGACTGGGGCACGGTTACCATAACGCACAGCCA | -0.228 |
| CGAACGAGGGCATGAGTTGATTGCAAATGCCGAT | 0.205 |
| TCTCAGAGGACACGAAGGTCAGAGCTTTCCAGAG | 3.02 |
| TAGCCAAGGTCATGCGGGCCAGTATAGTGTCGGC | 1.61 |

Each sequence was assayed on PPARg:RXRa 90nM:30nM, anti-RXR (NR concentration 90 nM, RXRa partner concentration 30 nM) in the same assay as above.
Summary of the method: as §1

| Sequence | PBM binding z-score |
| --- | --- |
| CGAACGAGGGCATGAGTTCATAGCAAATGCCGAT | 2.23 |
| GCTTGCAGGCCATTTGGGTCACTCAATGACGGGC | 0.391 |
| TGTCAAAGTTCAAACGTAACGTAAGTATCCACAC | 7.39 |
| TAGCCTAGGTCATCCAGGGGCCAGTATAGAAAGC | 1.52 |
| ATCACTAGGTAACAAGTTCAGTGAAAGAGAGGAC | 2.5 |
| ACTAGTTGGTCAGCAGAGGTCACACACAATTCGG | 3.11 |
| CATACAGGGTCAGCTAGGCCAGAGTGGGGACGGC | 1.9 |
| TCTTGCAGATCAACAGGAGGTTAAGAAAGATCGA | 1.63 |
| TCTGCTAGGTCAGTTGGTCTGCTAACGAGCTGCC | 1.14 |
| TCATATAGGTAAACAGGAGAAAGTCCGTAAGTTA | 3.07 |
| CGAACGAGCGCATGAGTTGATAGCAAATGCCGAT | -0.44 |
| GCTTACGGGTCAAAGGTTTTAGCATGAATAGAAT | 8.43 |
| ACTTACGGGTCAACGAGGTTATATCACGCGTATA | 3.79 |
| CGAACGAGGGCATGAGTTGATATCAAATGCCGAT | 0.786 |
| TCTTGTAGATCAAAGGTTAAGAATGCCGAAGCCT | 8.37 |
| AGAGCGAGGGCAATGAGTTGATAGCACGGGTGGC | -0.736 |
| CTTACAGGGTCAGCTAGGCCAGAGTAGGGACGGC | 2.02 |
| TCATATACGTAAAGGTGAAAGTCGAACGATATGA | 3.15 |
| TCTGCTAGGTCAACGATGGTCAGCTGATCTGCTA | 2.66 |
| TAGCCTAGGTCAGATCGGGCTAGTATACGCTATA | 0.393 |

| Sequence | PBM binding z-score |
| --- | --- |
| ATCTCTAGGTAAAAGATCAGTGAATCCCGAGGAT | 5.66 |
| TAGCCTAGGTCATGGGCCATTATACCACGCGAAC | 2.97 |
| TGAATGAGGTTATAAGATCAGAGAACGTTGCAAA | 1.35 |
| CCTACTGGGCCACGAAAGGTCATTGTTTCAGTGA | 4.24 |
| CGAACTAGTTCATTGACAGGACAGTGAATAGTAA | -0.122 |
| CCAGACAGGTGAGAAGGTAACTCATCCTCGATTA | 0.508 |
| ATCGAAAGTTCGAGGTGAGTATAGAGAAAGGGAA | 0.478 |
| TTATATAGGTAATACAGGTGAAAGTCGGCATCTA | 2.5 |
| TCTATTAGTTGAAGGGCAAGCGACGAGTCCGTTT | 2.98 |
| TCTATTATTTGAAGGGCAACCGACGAGTCCGTTT | 3.41 |
| TCATATAGGTAAAAAGTGAAAGTCGGTGTGGTAA | 5.77 |
| TCTTGTAGATCAATAGAGGTTAAGACAGTGCGCT | 2.34 |
| TCTTGTAGATCAATAGAGGTTATGAAAGTGCGCT | 2.41 |
| GCGACTGGCGCATCAGCAGGTTACCATAACTTAA | -0.75 |
| ATCTCTAGGTAACGATAGTTCAGTGAATGCAAAT | 0.514 |
| CCGACTGGGGCACGGTTACCATAACGCACAGCCA | 0.391 |
| CGAACGAGGGCATGAGTTGATTGCAAATGCCGAT | 1.08 |
| TCTCAGAGGACACGAAGGTCAGAGCTTTCCAGAG | 2.45 |
| TAGCCAAGGTCATGCGGGCCAGTATAGTGTCGGC | 3.73 |
